Source: PubChem BioAssay (NCATS)
Results filed as inconclusive are left out. Activity calls are given as the source filed them. Calls follow the shape of the dose curve; as a rule, active = well fitted curve in the direction sought with a large enough effect; inconclusive = small, poorly fitted or top-dose-only effect, or another doubt; inactive = no such curve, though single readings can be large; an effect the other way counts as inactive or inconclusive.

Experiment: qHTS for Activators of Parkin Expression: LOPAC Validation Assay (NLuc Reporter) (AID 720572)
Conditions: Parkin promoter NanoLuc reporter cells, luminescence; series mostly up to 46.1 µM; activation: at the top concentration
Procedure, shortened: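 Neuronal cells with a Parkin promoter-driven FLuc/NLuc coincidence reporter were treated 24 h at 37 C in 7-point dose response (LOPAC). NLuc luminescence read after FLuc; signals normalized to DMSO and positive control (100%).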
Potency is read from the fitted curve at half-maximal effect.

Row | Compound | activation | Potency
1 | CC(C)(C)c1cc(/C=C(\C#N)C(N)=S)cc(C(C)(C)C)c1O | -1.48% (inactive) | 
2 | COc1cccc(OC)c1OCCNCC1CSc2ccccc2O1 (stereo not drawn) | -5.72% (inactive) | 
3 | CSC(N)=NCCC[C@H](N)C(=O)O | -0.788% (inactive) | 
4 | CCOC(=O)C12CC1/C(=N/O)c1ccccc1O2 (stereo not drawn) | -3.21% (inactive) | 
5 | Nc1nc2c(nc(Br)n2C2OC3COP(=O)(O)O[C@@H]3C2O)c(=O)[nH]1 (stereo partly drawn) | 2.26% (inactive) | 
6 | Oc1ccc(Cn2cc[nH]c2=S)cc1 | -2.44% (inactive) | 
7 | Cn1cc(C(=O)OCC2CCN(CCNS(C)(=O)=O)CC2)c2ccccc21 | -6.1% (inactive) | 
8 | Nc1ccc2c3c(cccc13)C(=O)NC2=O | 9.78% (inactive) | 
9 | NCCC1CCCC(CCN)N1 (stereo not drawn) | -0.282% (inactive) | 
10 | CCCC(=O)NCCc1c2n(c3ccc(OC)cc13)CCCc1ccccc1-2 | 10.9% (inactive) | 
11 | CCCCCCCCCCC(C)(C)C(=O)Nc1c(OC)cc(OC)cc1OC | -7.83% (inactive) | 
12 | N=S(=O)(O)Cc1noc2ccccc12 | -5.5% (inactive) | 
13 | O=C1Cc2c([nH]c3ccc(Br)cc23)-c2ccccc2N1 |  | 5.8 µM (active)
14 | CC1CCN=C(N)S1 (stereo not drawn) | 1.77% (inactive) | 
15 | NC(C(=O)N[C@@H]1C(=O)N2C(C(=O)O)=C(Cl)CS[C@H]12)c1ccccc1 (stereo partly drawn) | -2.02% (inactive) | 
16 | OC[C@H]1O[C@H](n2cnc3c(N[C@H]4CCC[C@@H]4O)ncnc32)[C@H](O)[C@@H]1O | -2.44% (inactive) | 
17 | OCC1NCC(O)C(O)C1O (stereo not drawn) | -6.42% (inactive) | 
18 | C[C@@H](NCCc1ccc(O)cc1)[C@@H](O)c1ccc(O)cc1 | 2.55% (inactive) | 
19 | CC[n+]1c(/C=C/C=C2/N(C)c3ccccc3C2(C)C)sc2ccccc21 | -28.4% (inactive) | 

Row | Compound | activation | Potency
20 | COC1(C2=NCCN2)COc2ccccc2O1 (stereo not drawn) | -2.05% (inactive) | 
21 | N[C@@H](CS(=O)O)C(=O)O | -3.95% (inactive) | 
22 | CC(N)(C(=O)O)c1ccc(C(=O)O)cc1 (stereo not drawn) | -3.41% (inactive) | 
23 | O=C(O)c1ccccc1Nc1ccccc1 | 8.9% (inactive) | 
24 | N[C@H](C(=O)O)[C@H](O)C(=O)O | 1.66% (inactive) | 
25 | c1ccc(CN2CCC3(CCCc4ccccc43)CC2)cc1 | -5.52% (inactive) | 
26 | NCCS(=O)O | 6.65% (inactive) | 
27 | NC1(C(=O)O)CCc2cc(C(=O)O)ccc21 (stereo not drawn) | 1.07% (inactive) | 
28 | CC(=O)NNC(=O)N1Cc2ccccc2Oc2ccc(Cl)cc21 | 6.51% (inactive) | 
29 | N#Cc1cc2nc(O)c(O)nc2cc1[N+](=O)[O-] | -2.51% (inactive) | 
30 | CCC1(O)CC2CN(CCc3c([nH]c4ccccc34)[C@@](C(=O)OC)(c3cc4c(cc3OC)N(C)C3[C@]45CCN4CC=C[C@@](CC)([C@@H](OC(C)=O)[C@]3(O)C(=O)OC)[C@H]45)C2)C1 (stereo partly drawn) | -17.1% (inactive) | 
31 | CCCCCCC/C=C\CCCCCCCCC(=O)O | 12.4% (inactive) | 
32 | O=c1ccn([C@@H]2O[C@H](COP(=O)(O)OP(=O)(O)O)[C@@H](O)[C@H]2O)c(=O)[nH]1 | 1.1% (inactive) | 
33 | O=C(OCCN1CCOCC1)C1(c2ccccc2)CCCCC1 | -4.8% (inactive) | 
34 | COc1ccccc1N1CCN(CCN(C(=O)c2ccc(F)cc2)c2ccccn2)CC1 | -7.13% (inactive) | 
35 | CCN(CC)CCCCCCCCOC(=O)c1cc(OC)c(OC)c(OC)c1 | 0.104% (inactive) | 
36 | CCCOC(=O)c1c(-c2ccccc2)nc(CC)c(C(=O)SCC)c1CCC | -5.94% (inactive) | 
37 | [N-]=[N+]=Nc1ccc(C(=O)CSC[C@H](NC(=O)CC[C@H](N)C(=O)O)C(=O)NCC(=O)O)cc1 | 10.9% (inactive) | 
38 | CN1CCN(c2nc3cc(C(F)(F)F)ccc3n3cccc23)CC1 | -0.962% (inactive) | 

Experiment: qHTS for Activators of Parkin Expression: LOPAC Validation Assay (FLuc Reporter) (AID 720573)
Conditions: Cell line, PRKN promoter firefly luciferase reporter; series mostly up to 46.1 µM; activation: at the top concentration
Procedure, shortened: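 Cells seeded, 24 h; compounds pinned, 7-pt dose response; 24 h at 37 C/5% CO2; volume reduced; FLuc reagent 10 min RT; luminescence read. Normalization: DMSO = 0, positive control = 100%.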

Row | Compound | activation | Potency
39 | CC(C)(C)c1cc(/C=C(\C#N)C(N)=S)cc(C(C)(C)C)c1O | 7.73% (inactive) | 
40 | COc1cccc(OC)c1OCCNCC1CSc2ccccc2O1 (stereo not drawn) | -7.55% (inactive) | 
41 | CSC(N)=NCCC[C@H](N)C(=O)O | -2.63% (inactive) | 
42 | CCOC(=O)C12CC1/C(=N/O)c1ccccc1O2 (stereo not drawn) | -9.28% (inactive) | 
43 | Nc1nc2c(nc(Br)n2C2OC3COP(=O)(O)O[C@@H]3C2O)c(=O)[nH]1 (stereo partly drawn) | 1.33% (inactive) | 
44 | Cn1cc(C(=O)OCC2CCN(CCNS(C)(=O)=O)CC2)c2ccccc21 | -7.84% (inactive) | 
45 | Nc1ccc2c3c(cccc13)C(=O)NC2=O | 4.11% (inactive) | 
46 | NCCC1CCCC(CCN)N1 (stereo not drawn) | -7.07% (inactive) | 
47 | CCCC(=O)NCCc1c2n(c3ccc(OC)cc13)CCCc1ccccc1-2 | -3.1% (inactive) | 
48 | CCCCCCCCCCC(C)(C)C(=O)Nc1c(OC)cc(OC)cc1OC | -9.64% (inactive) | 
49 | N=S(=O)(O)Cc1noc2ccccc12 | -5.1% (inactive) | 
50 | O=C1Cc2c([nH]c3ccc(Br)cc23)-c2ccccc2N1 |  | 2.59 µM (active)
51 | CC1CCN=C(N)S1 (stereo not drawn) | -5.19% (inactive) | 
52 | NC(C(=O)N[C@@H]1C(=O)N2C(C(=O)O)=C(Cl)CS[C@H]12)c1ccccc1 (stereo partly drawn) | -2.99% (inactive) | 
53 | OC[C@H]1O[C@H](n2cnc3c(N[C@H]4CCC[C@@H]4O)ncnc32)[C@H](O)[C@@H]1O | -2.32% (inactive) | 
54 | OCC1NCC(O)C(O)C1O (stereo not drawn) | -9.33% (inactive) | 
55 | C[C@@H](NCCc1ccc(O)cc1)[C@@H](O)c1ccc(O)cc1 | 1.09% (inactive) | 
56 | CC[n+]1c(/C=C/C=C2/N(C)c3ccccc3C2(C)C)sc2ccccc21 | -49.1% (inactive) | 

Row | Compound | activation | Potency
57 | COC1(C2=NCCN2)COc2ccccc2O1 (stereo not drawn) | -0.197% (inactive) | 
58 | N[C@@H](CS(=O)O)C(=O)O | -3.91% (inactive) | 
59 | CC(N)(C(=O)O)c1ccc(C(=O)O)cc1 (stereo not drawn) | 6.34% (inactive) | 
60 | O=C(O)c1ccccc1Nc1ccccc1 | 2.18% (inactive) | 
61 | N[C@H](C(=O)O)[C@H](O)C(=O)O | -2.77% (inactive) | 
62 | c1ccc(CN2CCC3(CCCc4ccccc43)CC2)cc1 | -15.6% (inactive) | 
63 | NC1(C(=O)O)CCc2cc(C(=O)O)ccc21 (stereo not drawn) | -2.74% (inactive) | 
64 | CC(=O)NNC(=O)N1Cc2ccccc2Oc2ccc(Cl)cc21 | 3.93% (inactive) | 
65 | N#Cc1cc2nc(O)c(O)nc2cc1[N+](=O)[O-] | -9.53% (inactive) | 
66 | CCC1(O)CC2CN(CCc3c([nH]c4ccccc34)[C@@](C(=O)OC)(c3cc4c(cc3OC)N(C)C3[C@]45CCN4CC=C[C@@](CC)([C@@H](OC(C)=O)[C@]3(O)C(=O)OC)[C@H]45)C2)C1 (stereo partly drawn) | -29% (inactive) | 
67 | CCCCCCC/C=C\CCCCCCCCC(=O)O | -14.7% (inactive) | 
68 | O=c1ccn([C@@H]2O[C@H](COP(=O)(O)OP(=O)(O)O)[C@@H](O)[C@H]2O)c(=O)[nH]1 | -0.306% (inactive) | 
69 | COc1ccccc1N1CCN(CCN(C(=O)c2ccc(F)cc2)c2ccccn2)CC1 | -6.7% (inactive) | 
70 | CCN(CC)CCCCCCCCOC(=O)c1cc(OC)c(OC)c(OC)c1 | -1.21% (inactive) | 
71 | CCCOC(=O)c1c(-c2ccccc2)nc(CC)c(C(=O)SCC)c1CCC | -8.62% (inactive) | 
72 | [N-]=[N+]=Nc1ccc(C(=O)CSC[C@H](NC(=O)CC[C@H](N)C(=O)O)C(=O)NCC(=O)O)cc1 | -4.2% (inactive) | 
73 | CN1CCN(c2nc3cc(C(F)(F)F)ccc3n3cccc23)CC1 | -13% (inactive) | 
